Screens deposited in PubChem BioAssay by National Center for Advancing Translational Sciences (NCATS).
Cruzain inh Det – inhibitors of Trypanosoma cruzi cruzain with detergent. P25779. purified cruzain, Z-FR-AMC fluorescence, 0.01% Triton. Potency, µM, for inactives: max response, negative = inhibition, hits mostly inhibitors. actives 0.43% (n = 200,000). AID 1478;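 also: plate controls were neutral wells for no effect and buffer without enzyme for full effect; nearly all actives have a fitted effect of over 40% in size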
Target sequence (P25779 123-467 limits assumed): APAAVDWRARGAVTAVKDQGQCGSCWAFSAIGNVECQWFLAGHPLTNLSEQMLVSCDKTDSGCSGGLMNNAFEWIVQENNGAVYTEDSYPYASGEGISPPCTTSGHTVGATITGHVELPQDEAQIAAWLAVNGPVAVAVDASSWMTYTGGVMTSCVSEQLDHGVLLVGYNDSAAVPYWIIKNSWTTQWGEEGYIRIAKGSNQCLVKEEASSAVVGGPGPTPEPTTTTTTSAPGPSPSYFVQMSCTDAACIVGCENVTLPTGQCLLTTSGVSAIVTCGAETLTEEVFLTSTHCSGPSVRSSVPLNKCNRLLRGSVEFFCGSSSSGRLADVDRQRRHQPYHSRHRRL
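Steps: dispense cruzain (1.5 nM final) in acetate buffer pH 5.5 with DTT and 0.01% Triton X-100; pin-transfer compounds; incubate 15 min RT; add Z-FR-AMC (2 uM final); read fluorescence every 30 s, using the 60 s intensity change.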
Cruzain noTriton – blocks cruzain activity in detergent-free assay. Potency, µM, inactives show max response, negative = inhibition, most hits filed as inhibitors. AID 1476. P25779. actives 2.3% (n = 200,000). purified cruzain, Z-FR-AMC fluorescence, no detergent;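 also: plate controls were enzyme without inhibitor for no effect and buffer without enzyme for full effect; nearly all actives have a fitted effect of over 40% in size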
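Purified cruzain at 1.5 nM, pre-incubated 15 min with compound at room temperature in 100 mM sodium acetate pH 5.5, 5 mM DTT, 0.00005% Triton X-100. Reaction started with 2 uM Z-FR-AMC; AMC fluorescence increase over 60 s gives rate.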
Starred values were filed as active, the others as inactive; ? = inconclusive; ! = not active in a repeat. Hits are enriched below; roughly 2.6% of the tested compounds scored in any of these assays. Calls follow the shape of the dose curve; as a rule, active = well fitted curve in the direction sought with a large enough effect; inconclusive = small, poorly fitted or top-dose-only effect, or another doubt; inactive = no such curve, though single readings can be large; an effect the other way counts as inactive or inconclusive. Potency is read from the fitted curve at half-maximal effect.

SMILES | Cruzain inh Det | Cruzain noTriton
COc1ccc(Cl)cc1NC(=O)Nc1ccc(Br)cn1 | 0.4% | 12.6µM*
c1ccc(Cn2nnnc2CN2CCCC2)cc1 | 0.0% | 10.4%
NC(=NCc1ccccc1)NC(=O)c1nc(Cl)c(N)nc1N | -13.1% | 14.1µM*!
S=c1[nH]nc(Cc2cccs2)n1-c1cccc2ccccc12 | -5.4% | -3.2%
Clc1ccc(/C=C/c2nc3ccccc3[nH]2)c(Cl)c1 | -7.5% | ?
Cc1cccc(N2CCN(C(=O)CN3CCOc4ccccc43)CC2C)c1 (stereo unspecified) | 3.4% | 4.8%
O=C(NC(Cc1c[nH]c2ccccc12)C(=O)O)c1ccccc1 (stereo unspecified) | -3.3% | -8.0%
Cc1ccccc1OCCCCn1c(CCNC(=O)C(C)(C)C)nc2ccccc21 | -7.5% | ?
CCCCSc1nc2c(cnn2-c2ccc(F)cc2)c(=O)[nH]1 | -2.7% | -4.5%
C=CCn1c(C)cc(C(=O)CSc2n[nH]c(N)n2)c1C | 0.8% | 0.7%
CC1CN(CC(O)COc2ccc(C(=O)c3ccccc3)cc2)CC(C)O1 (stereo unspecified) | 1.1% | 13.0%
C=CCSc1nc2c(cc1C#N)CCC2 | 0.5% | -9.6%
O=c1cc(-c2ccc(O)c(O)c2)oc2cc(O)cc(O)c12 | -13.3% | -19.0%
Cc1ccccc1-c1nccc(-n2ccnc2)n1 | 3.5% | 2.0%
C/C(=N\NC(N)=S)c1ccc(Cl)s1 | 0.562µM* | 0.251µM*
O=C(CNC(=O)c1ccccc1F)OCc1cc(=O)n2nc(C3CCCCC3)sc2n1 | -9.0% | -6.3%
CCn1c(SCC(=O)Nc2nc(C)c(C)s2)nnc1-c1ccco1 | -0.8% | 0.9%
Cc1cccc(CNc2ncnc3ccc(-c4ccoc4)cc23)c1 | -9.5% | -19.0%
O=c1oc2cc(OCc3ccc(F)cc3F)ccc2cc1-c1ccc2ccccc2n1 | -1.9% | 12.6µM*
Cc1cc(OCc2ccc([N+](=O)[O-])cc2)c2c3c(c(=O)oc2c1)CCCC3 | -1.1% | 12.6µM*
O=C(CSc1ncc2c(n1)-c1cc(Cl)ccc1N(Cc1ccccc1F)S2(=O)=O)Nc1cccc(C(F)(F)F)c1 | -1.0% | 15.8µM*
O=C(Cn1c2ccccc2c(=O)c2ccccc21)N/N=C/c1cc([N+](=O)[O-])ccc1N1CCCCC1 | 0.1% | 10µM*
Cc1cccc(N2CCN(C(=O)C(C)n3nc(C)n4c(cc5occc54)c3=O)CC2)c1C (stereo unspecified) | -3.7% | ?
Cc1ccc(C)c(C(=O)c2c(N)c(-c3nc(-c4ccc5c(c4)OCO5)cs3)c3ccccn23)c1 | -2.0% | 5.01µM*
O=c1c(O)c(-c2ccc(O)c(O)c2)oc2cc(O)cc(O)c12 | ? | 20µM*!
SMILES | Cruzain inh Det | Cruzain noTriton
Cc1noc(C)c1C(=O)N1CCC2(CC1)CCN(c1cccc(-c3ccccc3)c1)CC2 | 0.2% | 8.7%
c1ccc2c(c1)CC1CNCc3cccc(c31)S2 (stereo unspecified) | 0.0% | -7.7%
NC(=Nc1ccccc1)NC(=O)c1nc(Cl)c(N)nc1N | -12.2% | ?
COc1ccc(S(=O)(=O)Nc2ccc3oc4c(c3c2)CCCC4)cc1 | -10.7% | ?
CCNC(=O)COc1ccc(Br)cc1Cl | 7.7% | 13.6%
COn1c2c(c3c4no[n+]([O-])c4ccc31)CCCC2 | 1.2% | 20µM*
COc1cccc(C(=O)c2c(N)c(-c3nc(-c4ccccc4)cs3)c3ccccn23)c1 | -1.5% | 10µM*
COc1ccc(OC)c(/C=N/NC(=O)Cc2nc3ccccc3[nH]2)c1 | 22.4µM* | ?
C=CCn1c(SCc2c(Cl)cccc2Cl)nnc1-c1cccnc1 | 0.1% | -8.8%
C[C@@]1(C(NC(=O)c2cccs2)c2ccc(-c3ccccc3)cc2)C[C@H]1C1CCCCC1 (stereo partly specified) | 3.5% | 3.98µM*
CCOC(=O)/C(C(=O)Nc1ccc(Cl)cc1Cl)=C1/NC(C)(C)Cc2ccccc21 | -8.3% | -21.9%
Cc1cccc(OCC(=O)N2CCC(N3CCCCCC3)CC2)c1 | 2.0% | 16.8%
O=C(Nc1nc2c(Cl)cccc2s1)c1ccc(S(=O)(=O)N2CCc3ccccc32)cc1 | -2.1% | 3.16µM*
COc1cn(CC(=O)Nc2cc(C)ccc2C)c(CN2CCCCC2)cc1=O | 7.6% | -11.2%
COc1ccc(C(C)=O)cc1CSc1nc2ccccc2c(=O)n1-c1ccccc1 | -10.2% | -20.2%
COc1ccc([N+](=O)[O-])cc1COc1cc(C)cc2oc(=O)cc(-c3ccccc3)c12 | -0.5% | 31.6µM*
Cc1ccc(-n2nc3c(c2NC(=O)c2ccc4c(c2)OCO4)CSC3)cc1 | -0.4% | 15.8µM*
O=C(NCCCc1nc2ccccc2n1Cc1ccc(Cl)cc1)C1CCCCC1 | -10.4% | 6.2%
CC(C)NC(=O)NC(=O)CSc1ccccc1F | 0.5% | -6.4%
N#Cc1c(C(F)(F)F)cc(-c2cccs2)nc1SCc1cccnc1 | 31.6µM* | ?
OCC1(c2cc(C(F)(F)F)n[nH]2)CCCCC1 | 3.9% | -10.3%
CCSc1nc2ccccc2n1CCOc1ccccc1 | -9.3% | 14.6%
O=c1ccc2cc(O[C@H]3O[C@@H](CO)[C@@H](O)[C@@H](O)[C@@H]3O)c(O)cc2o1 | -12.1% | ?
COc1ccc(C(=O)N/N=C/c2sc3ccccc3c2O)cc1 | -2.7% | -13.9%
CCc1ccc(OCC(=O)NNC(=O)CSc2ncnc3sc(C)c(C)c23)cc1 | 0.8% | 20µM*
SMILES | Cruzain inh Det | Cruzain noTriton
Cc1c(NC(=O)C2(c3ccc(Cl)cc3)CCCC2)c(=O)n(-c2ccccc2)n1C | 0.1% | 13.3%
O=C(Nc1ccc2oc(-c3cccc4ccccc34)nc2c1)c1ncn[nH]1 | -2.7% | ?
N#CC1=C(N)NC(SCc2ccc(F)cc2)=C(C#N)C12CCCCC2 | -17.4% | ?
COc1cc(Nc2ccccc2Cl)c([N+](=O)[O-])nc1[N+](=O)[O-] | 0.6% | -0.5%
Nc1c(-c2nc(-c3ccccc3)no2)nnn1CC(=O)Nc1cccc(F)c1 | -25.6% | 31.6µM*
Cc1ccc(-c2csc(-c3c(N)c(C(=O)c4ccc5c(c4)OCO5)n4ccccc34)n2)cc1C | -3.2% | 3.16µM*
COC(=O)C1=CO[C@@H](C)[C@@H]2CN3CC[C@@]4(C(=O)Nc5ccccc54)[C@@H]3C[C@H]12 | -1.9% | -0.6%
COC(=O)CC/C(C)=N\Nc1ccc([N+](=O)[O-])cc1[N+](=O)[O-] | -3.4% | -6.0%
COc1cc(C2CC(=O)c3cnc(N4CCN(Cc5ccccc5)CC4)nc3C2)cc(OC)c1OC (stereo unspecified) | 3.6% | 10.6%
CCC(C)C(NC(=O)OC(C)(C)C)C(=O)NC(Cc1ccccc1)C(=O)OC (stereo unspecified) | -3.3% | -9.7%
O=[N+]([O-])c1ccc(N2CCN(S(=O)(=O)c3ccccc3)CC2)cc1NCC1CCCO1 (stereo unspecified) | -4.2% | 12.0%
Cc1ccccc1-c1noc(-c2ccccc2F)n1 | -4.8% | -0.3%
O=c1oc2ccccc2cc1-c1csc(NN=C2CCCCC2)n1 | -26.4% | 20µM*
